PubChem BioAssay (NCATS)
Values joined by “and” are separate entries in the source; they are usually repeats but may differ in a detail not shown here. Equal entries are not always repeated. Results filed as inconclusive are left out. Unmarked numbers belong to inactive results. The call rests on the fitted dose curve; in most records, active means well fitted curve in the direction sought with a large enough effect; inconclusive means small, poorly fitted or top-dose-only effect, or another doubt; inactive means no such curve, though single readings can be large or run the other way. Where a SMILES comes first, the peptide text is derived from it. Bridges are numbered along the chain shown (N, C = ends). [ ]: non-standard residue; d: D form. The star is where a group is joined. X2 = CC[C@H](C)CCCCC(=O)*; Dab = NCC[C@H](N)C(=O)O

Test: qHTS Assay for Identifying Gametocytocidal Compounds (AID 743244);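 further: actives lower the fluorescent signal which means gametocytes are killed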
Details: P. falciparum 3D7 stage III-V gametocytes, alamarBlue, 72 h; max response: stronger effect = lower value
Method in brief: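 3D7 gametocytes, stages III–V, 20,000/well; cpd 72 h, 37 °C/5% CO2; + alamarBlue 24 h; fluor. Ex 525/Em 598.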
On the % scale 0 is the no-effect control and ±100 the full control effect.

Compared with `Cc1cc(C)c(NC(=O)C[C@H](CC(=O)O)c2cccc3ccccc23)c(C(=O)N2CCC3(CCCC3)CC2)c1`, `CNC(=O)[C@H](Cc1c[nH]c2ccccc12)NC(=O)[C@@H](CC(=O)NO)CC(C)C` is higher in max response: -8.09% for the first, -3.58% for the second.

Going from `C=CCOc1ccc(CC(=O)O)cc1Cl` to `O=C(O)CCC/C=C\C[C@@H]1[C@@H](/C=C/[C@@H](O)COc2cccc(Cl)c2)[C@H](O)C[C@@H]1O`, the max response falls from 22.7% to -3.1%.

Going from `CC(=O)Oc1cccc(C(=O)O)c1OC(C)=O` to `CC(=O)OCC1=C(C(=O)O)N2C(=O)[C@@H](NC(=O)Cc3ccccc3)[C@H]2SC1`, the max response falls from 10.1% to 7.9%.

Going from `O=C(O)CCC/C=C\C[C@@H]1[C@@H](/C=C/[C@@H](O)COc2cccc(C(F)(F)F)c2)[C@H](O)C[C@@H]1O` to `CCCCC[C@H](O)/C=C/[C@H]1[C@H](O)CC(=O)[C@@H]1CCCCCCC(=O)O`, the max response falls from 7.42% to -10.5%.

First: CC1CCCC(C)N1NC(=O)c1ccc(Cl)c(S(N)(=O)=O)c1 (stereo unspecified)
Second: NC(=S)NS(=O)(=O)c1ccc(N)cc1
The max response of the first is higher: 7.73% for the first, 5.02% for the second.

Going from `C[C@@H]1O[C@@H](OC[C@H]2O[C@@H](Oc3c(-c4ccc(OCCO)c(OCCO)c4)oc4cc(OCCO)cc(O)c4c3=O)[C@H](O)[C@@H](O)[C@@H]2O)[C@H](O)[C@H](O)[C@H]1O` to `CCOc1cc(-c2nccc3cc(OC)c(OC)cc23)cc(OCC)c1OCC`, the max response falls from 6.8% to -3.95%.

Compared with `CN[C@@H]1[C@@H](O)[C@@H](O[C@@H]2[C@@H](O)[C@H](OC3OC(CN)=CCC3N)[C@@H](N)C[C@H]2N)OC[C@]1(C)O` (stereo partly specified), `CC(C)CCC[C@@H](C)[C@H]1CC[C@H]2[C@@H]3CC[C@@H]4C[C@H](O)CC[C@]4(C)[C@H]3CC[C@]12C` is lower in max response: -3.17% for the first, -3.57% for the second.

Compared with `C[C@H](O)CN(C)C`, `CC(C)(CO)[C@@H](O)C(=O)NCCCC(=O)O` is higher in max response: -4.88% for the first, -4.37% for the second.

Compared with `CC12CCC(C[N+](C)(CCC[N+](C)(C)C)C1)C2(C)C` (stereo unspecified), `CN1CCC(OC(=O)C(Oc2ccc(Cl)cc2)Oc2ccc(Cl)cc2)CC1` is higher in max response: -4.18% for the first, 32.5% for the second.

Compared with `CC[C@H](C)CCCCC(=O)N[C@@H](CCN)C(=O)N[C@H](C(=O)N[C@@H](CCN)C(=O)N[C@H]1CCNC(=O)[C@@H]([C@H](C)O)NC(=O)[C@H](CCN)NC(=O)[C@H](CCN)NC(=O)[C@H](CC(C)C)NC(=O)[C@@H](CC(C)C)NC(=O)[C@H](CCN)NC1=O)[C@@H](C)O` (X2-[Dab]T[Dab][Dab][Dab][dL]L[Dab][Dab][dT]; lactam 4-C), `CC(O)[C@@H]1NC(=O)[C@H](Cc2ccccc2)NC(=O)[C@H](C(C)O)NC(=O)[C@H](CCCCN)NC(=O)[C@H](Cc2c[nH]c3ccccc23)NC(=O)[C@H](Cc2ccccc2)NC(=O)[C@H](Cc2ccccc2)NC(=O)[C@H](CC(N)=O)NC(=O)[C@H](CCCCN)NC(=O)[C@@H](NC(=O)CNC(=O)[C@H](C)N)CSSC[C@@H](C(=O)O)NC(=O)[C@H](CO)NC1=O` (stereo partly specified) is higher in max response: -2.93% for the first, 1.43% for the second.

Going from `O[C@@H]([C@H](O)[C@H](O)CBr)[C@H](O)CBr` to `C=CC(=O)O`, the max response rises from -5.26% to -1.82%.

Going from `CCCCCCCCCCCCCCCCCCCCCC(=O)Nc1ccn([C@@H]2O[C@H](CO)[C@@H](O)[C@@H]2O)c(=O)n1` to `O=C(Cc1cccs1)N[C@@H]1C(=O)N2C(C(=O)[O-])=C(C[n+]3ccccc3)CS[C@H]12`, the max response rises from -10.3% to 7.46%.

First: Cc1ccc(C(C)(C)c2ccc(C)cc2)cc1
Second: NC(=O)Oc1ccc(Cc2ccccc2)cc1
The max response of the first is higher: 17% for the first, -7.34% for the second.

Compared with `O=C(O)/C=C/C(=O)Nc1ccc(S(=O)(=O)Nc2nccs2)cc1`, `C=N[C@@H](C(=O)N[C@@H]1C(=O)N2[C@@H]1SC(C)(C)[C@@H]2C(=O)O)c1ccccc1` is lower in max response: 0.278% for the first, -0.476% for the second.

Compared with `S=C=Nc1ccc(N=C=S)cc1`, `CN(C)CCOc1ccc(/C(=C(/CCCl)c2ccccc2)c2ccccc2)cc1` is higher in max response: -17.1% for the first, 7.93% for the second.

For `CC(C)=CCC/C(C)=C/CC/C(C)=C/CC/C=C(\C)CC/C=C(\C)CCC=C(C)C`, the max response was -7.41% and 5.06%.
